The target of test [1] is Estrogen receptor (Homo sapiens) (UniProt P03372). Kind of test: CCTE_Deisenroth_AIME_384WELL_LUC_Shift: CCTE's 384-well Estrogen Receptor Transactivation Assay with AIME metabolic competence data shift (ERTA luciferase; difference in metabolism positive and negative), Deisenroth Lab (AID 2284041).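 Further: shift is response with S9 minus without S9 so positive means metabolism raised ER signal.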 Summed up: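 Here, parent compounds undergo 2 h phase I metabolism by PB/BNF-induced rat S9 before 24 h transactivation in VM7Luc4E2 cells; the curve models S9-positive minus S9-negative response over a 10-point series.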
Chain of Estrogen receptor (Homo sapiens) (P03372 whole entry, looked up): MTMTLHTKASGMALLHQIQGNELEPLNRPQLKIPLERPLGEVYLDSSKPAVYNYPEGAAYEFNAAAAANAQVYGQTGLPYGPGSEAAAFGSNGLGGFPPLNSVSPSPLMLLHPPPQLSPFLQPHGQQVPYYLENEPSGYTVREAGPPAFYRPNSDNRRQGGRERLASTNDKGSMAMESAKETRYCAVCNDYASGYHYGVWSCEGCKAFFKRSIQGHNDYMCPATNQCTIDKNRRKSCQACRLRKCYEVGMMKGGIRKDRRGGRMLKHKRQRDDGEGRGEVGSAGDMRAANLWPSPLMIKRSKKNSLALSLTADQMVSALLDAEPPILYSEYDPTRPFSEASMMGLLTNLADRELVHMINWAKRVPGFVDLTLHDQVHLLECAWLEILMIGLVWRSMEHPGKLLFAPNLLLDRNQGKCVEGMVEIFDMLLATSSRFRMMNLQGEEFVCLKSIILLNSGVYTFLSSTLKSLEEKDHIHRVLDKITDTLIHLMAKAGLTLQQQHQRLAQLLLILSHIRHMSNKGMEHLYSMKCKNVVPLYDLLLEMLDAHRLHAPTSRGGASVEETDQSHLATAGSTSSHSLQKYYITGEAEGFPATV

A short description of test [2]: CCTE_Shafer_MEA_dev_burst_rate: CCTE's Neural Network Formation Assay for Burst Rate, Shafer Lab (AID 2284042).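 On AC50: potency for loss of burst rate below DMSO control.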 A digest of the protocol: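 Rat primary cortical cultures on PEI/laminin MEA; compound from plating, re-dosed at DIV 5, 9 media change. Single-electrode bursts/recording length, well mean of active electrodes; AUC over DIV 5–12 recordings; loss-of-signal vs DMSO.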

The nature of test [3]: CCTE_Shafer_MEA_dev_bursting_electrodes_number: CCTE's Neural Network Formation Assay for Number of Bursting Electrodes, Shafer Lab (AID 2284043; active means hit-call score of the fitted dose curve at least 0.9, where 1 is the maximum;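 further: potency is for loss of bursting electrodes relative to DMSO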). A digest of the protocol:
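Primary rat cortical neurons were cultured on PEI-coated 48-well MEA plates (16 electrodes/well) and exposed from plating through day 12, with compound renewed at feeds on DIV 5 and 9. Electrodes bursting ≥1 per 2 min were counted on DIV 5, 7, 9, 12; trapezoidal AUC taken.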

Test [4] in a line: CCTE_Shafer_MEA_dev_per_burst_interspike_interval: CCTE's Neural Network Formation Assay for Burst Interspike Interval, Shafer Lab (AID 2284044).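 Further: mean spike spacing inside bursts as AUC over recordings on days 5 7 9 12.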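 On AC50: potency for a decrease of within-burst interspike interval below DMSO level.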 Summed up:
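Mean interspike interval within single-electrode bursts, averaged over bursting electrodes, from rat cortical cultures on MEA plates recorded on days 5, 7, 9 and 12. Continuous compound exposure from plating; trapezoidal AUC fitted downward relative to DMSO.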

Test [5] in a line: CCTE_Shafer_MEA_dev_burst_duration_mean: CCTE's Neural Network Formation Assay for Mean Burst Duration, Shafer Lab (AID 2284045).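 On AC50: curve fitted for loss meaning shorter burst duration than DMSO.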 Summed up:
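Primary rat cortical neurons on PEI-coated 16-electrode MEA wells, exposed from plating through day 12 with compound renewed at DIV 5 and 9; spontaneous activity recorded days 5, 7, 9, 12. Well-mean burst duration collapsed as trapezoidal AUC, fitted for loss versus DMSO.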

Test [6] can be described thus: CCTE_Shafer_MEA_dev_interburst_interval_mean: CCTE's Neural Network Formation Assay for Mean Interburst Interval, Shafer Lab (AID 2284046).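 Further: well-mean interburst interval of bursting electrodes as AUC over four recording days; curve fitted for decrease in interburst interval relative to DMSO.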 A digest of the protocol: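 Rat cortical neurons, 1.5 x 10^5 cells/well, 48-well MEA; compound from day 0 through DIV 12, media and treatment renewed DIV 5/9. Recordings DIV 5, 7, 9, 12; well-mean interburst interval → trapezoidal AUC, loss direction vs DMSO.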

Test [7] can be described thus: CCTE_Shafer_MEA_dev_inter_network_spike_interval_mean: CCTE's Neural Network Formation Assay for Mean Inter-network Spike Interval, Shafer Lab (AID 2284047).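 On AC50: potency for a decrease in mean inter-network spike interval below DMSO.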 Summed up:
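Primary rat cortical neurons on PEI-coated 48-well MEAs (16 electrodes/well) were exposed from plating day 0 to DIV 12, with dosing renewed at DIV 5 and 9. Recordings at DIV 5, 7, 9, 12 were collapsed by trapezoidal AUC, loss-of-signal fit vs DMSO.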

Test [8] is described as follows: CCTE_Shafer_MEA_dev_network_spike_number: CCTE's Neural Network Formation Assay for Number of Network Spikes, Shafer Lab (AID 2284048).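 Further: synchronized bursts across electrodes counted on days 5 7 9 12 and integrated as AUC.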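 On AC50: fit as a loss of signal meaning fewer network spikes than DMSO.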 A digest of the protocol: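 Primary rat cortical neurons were seeded at 1.5 x 10^5 cells/well on PEI-coated 16-electrode MEA wells with laminin, exposed from plating day 0, compound renewed at DIV 5 and 9. Network spikes were recorded on days 5, 7, 9, 12 and summarized as trapezoidal AUC versus DMSO.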

Test [9] is described as follows: CCTE_Shafer_MEA_dev_network_spike_peak: CCTE's Neural Network Formation Assay for Mean Number of Electrodes in Network Spike, Shafer Lab (AID 2284049).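 Further: fitted for loss of signal meaning fewer electrodes in network spikes than DMSO.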 A digest of the protocol: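 Continuous 12-day exposure of rat cortical cultures, starting at plating, on MEA plates. Endpoint: electrodes participating in network-spike peaks, AUC across DIV 5–12, DMSO as negative control.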

Test [10] in a line: CCTE_Shafer_MEA_dev_spike_duration_mean: CCTE's Neural Network Formation Assay for Mean Spike Duration, Shafer Lab (AID 2284051).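 Further: mean network spike duration pooled as area under curve over DIV 5 to 12 recordings.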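 On AC50: potency for a decrease in mean network spike duration versus DMSO.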 Summed up:
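Rat cortical primary cultures, 48-well MEA (16 electrodes/well); compound from plating, renewed DIV 5, 9. Network spike duration (AxIS adaptive detector) recorded DIV 5/7/9/12, combined as trapezoidal AUC; loss direction vs DMSO.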

A short description of test [11]: CCTE_Shafer_MEA_dev_network_spike_duration_std: CCTE's Neural Network Formation Assay for Standard Deviation of Network Spike Duration, Shafer Lab (AID 2284052).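 Further: area under curve of spike duration SD across recording days 5 to 12; hits are decreases in network spike duration SD versus DMSO vehicle.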 A digest of the protocol: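 Rat cortical cultures, 1.5 x 10^5 cells/well, exposed continuously from plating to DIV 12 with media/compound renewal at DIV 5, 9. Spontaneous activity recorded DIV 5/7/9/12, AxIS adaptive spike detector; AUC across days; negative direction vs DMSO.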

Test [12] can be described thus: CCTE_Shafer_MEA_dev_per_network_spike_spike_number_mean: CCTE's Neural Network Formation Assay for Mean Number of Spikes in a Network Spike, Shafer Lab (AID 2284053).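 On AC50: fitted as decrease in spikes per network spike relative to DMSO.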 A digest of the protocol: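 Rat cortical primary cultures on 48-well MEA; compound from day 0, re-dosed with full media change DIV 5, 9. Recorded DIV 5, 7, 9, 12; spikes in 0.05 s window at network-spike peak ÷ total network spikes; AUC; loss vs DMSO.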

Test [13] can be described thus: CCTE_Shafer_MEA_dev_per_network_spike_spike_percent: CCTE's Neural Network Formation Assay for Percent of Spikes in a Network Spike, Shafer Lab (AID 2284054). A digest of the protocol: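 Primary rat cortical neurons on 16-electrode MEA wells (PEI-coated, laminin at plating), exposed from day 0 with renewal at DIV 5 and 9; spikes within 0.05 s of network-spike peaks over total spikes, AUC across days 5, 7, 9, 12.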

Test [14] is described as follows: CCTE_Shafer_MEA_dev_LDH: CCTE's Lactate Dehydrogenase Assay for Cytotoxicity in the Neural Network Formation Assay, Shafer Lab (AID 2284068; active means hit-call score of the fitted dose curve at least 0.9, where 1 is the maximum;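 further: exposure for twelve days from plating with re-dosing on DIV 5 and 9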). Summed up: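 Rat cortical primary neurons, MEA culture; dosing day 0–12, full medium plus compound exchange DIV 5, 9. Read-out: LDH enzyme activity, spectrophotometric. DMSO = negative control/baseline; signal loss → cytotoxicity.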

Test [15] is described as follows: CCTE_Shafer_MEA_dev_AB: CCTE's Alamar Blue Assay for Cytotoxicity in the Neural Network Formation Assay, Shafer Lab (AID 2284083; active means hit-call score of the fitted dose curve at least 0.9, where 1 is the maximum;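 further: resazurin reduction fluorescence as viability of cultured neurons; twelve days of exposure from plating with re-dosing on DIV 5 and 9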). Summed up: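 Rat cortical primary cultures, 1.5 x 10^5 cells/well on MEA; continuous compound exposure over 12 days of network development, re-dosed with full medium change DIV 5 and 9. Alamar Blue fluorescence; loss of signal = cytotoxicity vs DMSO baseline.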
(In general: Resazurin is reduced to fluorescent resorufin, in cell work by metabolically active cells.)

Test [16] can be described thus: CCTE_Shafer_MEA_acute_AB: CCTE's Alamar Blue Assay for Cytotoxicity in the Neural Acute Assay, Shafer Lab (AID 2284069; active means hit-call score of the fitted dose curve at least 0.9, where 1 is the maximum;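 further: active compounds lower the viability signal compared with DMSO wells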). Summed up:
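Read-out: resazurin fluorescence (ex 544, em 590 nm) after CTB reagent at 1:6 dilution in fresh media. Cells: primary rat cortical neuron networks, DIV 13 or 15, chemically exposed on MEA plates; DMSO as negative control/baseline.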

Several values for one entry are separate records, joined by “and”; a condition that tells them apart may be missing. Equal values may be shown once. Inconclusive results are not listed. The source holds several records for some structures; these can differ, active in one and inactive in another. Activity calls are given as the source filed them. How the source made its calls, unless noted: active means hit-call score of the fitted dose curve at least 0.9, where 1 is the maximum; inactive means score below 0.9.

As a reminder, the AC50 is the concentration at which the activity in the assay is half-maximal. For `COP(=O)(OC)O/C(=C\Cl)c1cc(Cl)c(Cl)cc1Cl`, the result in test [1], in test [2], in test [4], in test [5], in test [6] and in [7] was inactive. Also, the compound was classed as inactive in [8], in [10], in test [11], in [12], in [13] and in test [15]. In addition, the AC50 in [3] was 79.3 µM (active) and 51.5 µM (active); in test [9], 86.9 µM (active) and 12.5 µM (active); in test [10], 84200 nM (active); in test [14], 50 µM (active) and 51.5 µM (active); in [15] it was 50000 nM (active).

For `CCOC(=O)Nc1cccc(OC(=O)Nc2ccccc2)c1`, the outcome in [1] was inactive.

In the case of `NNC(=S)NN`, in test [1], the outcome was inactive.

As for `CC(=O)[O][Hg][c]1ccccc1`, the result in [1] was inactive. The AC50 in test [2] is 11.7 nM (active); in [3], 10.8 nM (active); in test [4], 15.4 nM (active); in test [5] it was 9.63 nM (active); in test [6], 9.58 nM (active); in [7], 25.5 nM (active). For the same compound, the concentration at half-maximal activity (AC50) in [8] was 9.11 nM (active); in test [9] it was 14.5 nM (active); in test [10] it was 12.1 nM (active); in [11], 11.2 nM (active); in test [12], 23.8 nM (active); in test [13], 17.3 nM (active). The AC50 in [14] was 18.3 nM (active); in test [16], 20000 nM (active); in test [15], 22 nM (active).

For the compound `C=C(C)C#N`, the result in test [1] was inactive.

Consider `CNC(=O)O/N=C/C(C)(C)S(C)=O` (centres undefined), for which the outcome in test [1] was inactive.

As to `COc1ccc(C=O)cc1`, in [1], the result was inactive.

Turning to `CC(=O)C=C(C)C`, in test [1], the outcome was inactive.

As to `O=C1CCCN1`, the result in test [1] was inactive.

Turning to `CC(C)(C)c1cc(O)ccc1O`, the AC50 is 30700 nM (active) in test [1]; 6040 nM (active) in [3]; 10000 nM (active) in test [9]; 9620 nM (active) in [10]; 5630 nM (active) in test [12]; 5230 nM (active) in [13]. Further, the AC50 in test [14] is 15000 nM (active); in test [15], 15200 nM (active). The call in test [2], in test [4], in test [5], in test [6], in test [7] and in [8] was inactive. In addition, the outcome in test [11] and in test [16] was inactive.

Consider `Cc1ccc(N)cc1Cl`, for which the result in test [1] was inactive.

With `c1cc[c]([Hg][c]2ccccc2)cc1`, in test [1], the AC50 was 365 nM (active).

Consider `O=C(Cc1ccccc1)c1ccccc1`, for which, in test [1], the outcome was inactive.

Values taken from PubChem BioAssay (EPA / NIEHS).
